# Experimental data from PMC7862700, “An all-to-all approach to the identification of sequence-specific readers for epigenetic DNA modifications on cytosine”.
# Legend:
# Assay in all cases: DAPPL (digital affinity profiling via proximity ligation, sequencing); 10 mM Tris-HCl pH 7.5, 50 mM NaCl, 1 mM DTT, 4% glycerol, room temperature, 30 min; GST-TFs on glutathione beads, 16-mer random dsDNA library, 0.1% formaldehyde crosslink after washing; high values mean tight binding
# [1] = biological target: T1, FLI1 (Homo sapiens, UniProt Q01543 1-452); conditions: protein: recombinant; tags: N-terminal GST; dsDNA, one strand shown
# T1 sequence: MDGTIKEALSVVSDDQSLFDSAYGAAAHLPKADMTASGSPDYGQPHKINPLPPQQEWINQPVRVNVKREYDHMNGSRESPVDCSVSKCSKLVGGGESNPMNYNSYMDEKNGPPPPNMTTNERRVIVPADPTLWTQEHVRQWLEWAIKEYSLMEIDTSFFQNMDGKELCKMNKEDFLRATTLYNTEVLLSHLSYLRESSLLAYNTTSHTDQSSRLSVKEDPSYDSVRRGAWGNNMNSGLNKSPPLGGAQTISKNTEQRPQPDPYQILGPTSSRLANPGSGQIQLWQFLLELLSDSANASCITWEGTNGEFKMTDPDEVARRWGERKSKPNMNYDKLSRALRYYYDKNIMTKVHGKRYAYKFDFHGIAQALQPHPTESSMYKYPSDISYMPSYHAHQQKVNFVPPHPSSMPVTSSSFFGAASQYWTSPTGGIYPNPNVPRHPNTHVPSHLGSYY
# How it was run: (§1)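 Human transcription factors fused to GST were expressed in yeast, captured on glutathione beads, given DNA barcodes and pooled with a GST-only negative control. Pools were incubated with 200 nmole of a 16-mer random double-stranded DNA library in Tris/NaCl/DTT/glycerol buffer at room temperature for 30 min. They were then washed, crosslinked with 0.1% formaldehyde, proximity-ligated (BsaI/T4 ligase, 1 h, 37 °C), PCR-amplified and sequenced on an Illumina NextSeq500. Binding signal is each 6-mer's read frequency for a factor divided by its frequency for the GST control.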
# [2] = biological target: T2, ELK1 (Homo sapiens, UniProt P19419 1-428); conditions: protein: recombinant; tags: N-terminal GST; dsDNA, one strand shown
# T2 sequence: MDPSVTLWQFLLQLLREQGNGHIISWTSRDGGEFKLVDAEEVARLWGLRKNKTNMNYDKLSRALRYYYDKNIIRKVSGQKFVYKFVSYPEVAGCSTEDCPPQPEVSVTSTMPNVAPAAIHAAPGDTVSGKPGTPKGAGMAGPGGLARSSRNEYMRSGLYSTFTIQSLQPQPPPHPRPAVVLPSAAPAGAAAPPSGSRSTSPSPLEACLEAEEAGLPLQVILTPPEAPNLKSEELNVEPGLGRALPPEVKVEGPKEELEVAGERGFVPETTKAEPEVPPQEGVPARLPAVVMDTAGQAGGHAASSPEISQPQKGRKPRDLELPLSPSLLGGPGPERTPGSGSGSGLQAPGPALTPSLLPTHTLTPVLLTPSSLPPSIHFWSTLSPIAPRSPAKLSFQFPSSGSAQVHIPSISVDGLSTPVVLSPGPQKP
# How it was run: as §1
# [3] = biological target: T3, GABPA (Homo sapiens, UniProt Q06546 1-454); conditions: protein: recombinant; tags: N-terminal GST; dsDNA, one strand shown
# T3 sequence: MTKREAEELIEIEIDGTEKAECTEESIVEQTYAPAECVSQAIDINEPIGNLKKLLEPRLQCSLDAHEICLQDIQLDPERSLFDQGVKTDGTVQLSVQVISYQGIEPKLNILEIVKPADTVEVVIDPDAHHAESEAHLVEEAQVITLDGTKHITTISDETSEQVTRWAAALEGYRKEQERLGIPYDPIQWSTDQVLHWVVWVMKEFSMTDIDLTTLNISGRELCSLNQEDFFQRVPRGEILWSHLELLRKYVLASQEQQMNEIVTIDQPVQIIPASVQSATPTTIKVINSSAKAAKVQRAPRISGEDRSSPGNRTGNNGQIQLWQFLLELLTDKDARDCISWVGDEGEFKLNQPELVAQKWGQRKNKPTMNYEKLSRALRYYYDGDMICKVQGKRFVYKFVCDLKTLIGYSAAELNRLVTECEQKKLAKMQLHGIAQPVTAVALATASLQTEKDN
# How it was run: as §1
# [4] = biological target: T4, ERG (Homo sapiens, UniProt P11308 1-479); conditions: protein: recombinant; tags: N-terminal GST; dsDNA, one strand shown
# T4 sequence: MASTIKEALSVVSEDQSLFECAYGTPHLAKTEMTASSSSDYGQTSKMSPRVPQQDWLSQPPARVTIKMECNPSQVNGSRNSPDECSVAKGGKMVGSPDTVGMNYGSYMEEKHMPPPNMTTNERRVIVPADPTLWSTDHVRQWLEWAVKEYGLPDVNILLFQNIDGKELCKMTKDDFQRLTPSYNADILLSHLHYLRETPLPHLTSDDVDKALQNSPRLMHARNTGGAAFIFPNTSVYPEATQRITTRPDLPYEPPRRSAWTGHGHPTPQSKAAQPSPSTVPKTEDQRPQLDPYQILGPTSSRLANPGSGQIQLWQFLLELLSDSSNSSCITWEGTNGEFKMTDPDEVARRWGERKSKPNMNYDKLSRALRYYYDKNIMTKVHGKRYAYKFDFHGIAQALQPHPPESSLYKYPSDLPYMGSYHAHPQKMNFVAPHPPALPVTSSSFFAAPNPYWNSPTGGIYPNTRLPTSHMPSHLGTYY
# How it was run: as §1
# [5] = biological target: ELF1 (Homo sapiens, UniProt P32519 1-619); conditions: protein: recombinant; tags: N-terminal GST; dsDNA, one strand shown
# How it was run: as §1
# [6] = biological target: T5, EHF (Homo sapiens, UniProt Q9NZC4 1-300); conditions: protein: recombinant; tags: N-terminal GST; dsDNA, one strand shown
# T5 sequence: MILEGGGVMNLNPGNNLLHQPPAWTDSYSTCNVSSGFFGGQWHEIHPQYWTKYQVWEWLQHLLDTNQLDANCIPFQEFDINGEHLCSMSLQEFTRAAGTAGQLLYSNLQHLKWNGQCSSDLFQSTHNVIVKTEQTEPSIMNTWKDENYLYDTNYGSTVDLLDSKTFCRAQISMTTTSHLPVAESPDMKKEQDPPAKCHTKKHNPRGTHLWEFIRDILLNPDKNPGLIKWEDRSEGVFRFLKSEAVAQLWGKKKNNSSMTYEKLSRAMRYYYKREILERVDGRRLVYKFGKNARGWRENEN
# How it was run: as §1
# [7] = biological target: SPI1 (Homo sapiens, UniProt P17947 1-270); conditions: protein: recombinant; tags: N-terminal GST; dsDNA, one strand shown
# How it was run: as §1
# [8] = biological target: SPIB (Homo sapiens, UniProt Q01892 1-262); conditions: protein: recombinant; tags: N-terminal GST; dsDNA, one strand shown
# How it was run: as §1
# [9] = biological target: T6, ELK3 (Homo sapiens, UniProt P41970 1-407); conditions: protein: recombinant; tags: N-terminal GST; dsDNA, one strand shown
# T6 sequence: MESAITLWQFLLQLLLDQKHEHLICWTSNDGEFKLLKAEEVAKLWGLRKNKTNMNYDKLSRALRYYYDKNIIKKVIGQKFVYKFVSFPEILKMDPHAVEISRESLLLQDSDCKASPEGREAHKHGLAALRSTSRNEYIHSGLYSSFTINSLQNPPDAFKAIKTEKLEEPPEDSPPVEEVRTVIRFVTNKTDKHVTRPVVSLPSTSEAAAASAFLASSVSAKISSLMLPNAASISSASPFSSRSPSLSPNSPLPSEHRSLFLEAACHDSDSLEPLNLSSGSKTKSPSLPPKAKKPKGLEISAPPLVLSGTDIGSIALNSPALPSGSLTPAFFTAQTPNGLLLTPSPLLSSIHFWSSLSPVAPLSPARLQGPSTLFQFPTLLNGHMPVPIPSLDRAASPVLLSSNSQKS
# How it was run: as §1
# [10] = biological target: T7, FEV (Homo sapiens, UniProt Q99581 1-238); conditions: protein: recombinant; tags: N-terminal GST; dsDNA, one strand shown
# T7 sequence: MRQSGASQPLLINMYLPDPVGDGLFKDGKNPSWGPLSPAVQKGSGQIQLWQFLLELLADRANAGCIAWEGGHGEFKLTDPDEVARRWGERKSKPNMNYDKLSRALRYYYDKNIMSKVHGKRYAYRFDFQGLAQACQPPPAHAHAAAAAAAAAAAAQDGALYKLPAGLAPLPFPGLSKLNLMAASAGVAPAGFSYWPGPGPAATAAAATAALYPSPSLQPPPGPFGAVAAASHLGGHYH
# How it was run: as §1
# [11] = biological target: ETV5 (Homo sapiens, UniProt P41161 1-510); conditions: protein: recombinant; tags: N-terminal GST; dsDNA, one strand shown
# How it was run: as §1
# [12] = biological target: HSF1 (Homo sapiens, UniProt Q00613 1-529); conditions: protein: recombinant; tags: N-terminal GST; chain copies: 3; dsDNA, one strand shown
# How it was run: as §1
# [13] = biological target: T8, SPIC (Homo sapiens, UniProt Q8N5J4 1-248); conditions: protein: recombinant; tags: N-terminal GST; dsDNA, one strand shown
# T8 sequence: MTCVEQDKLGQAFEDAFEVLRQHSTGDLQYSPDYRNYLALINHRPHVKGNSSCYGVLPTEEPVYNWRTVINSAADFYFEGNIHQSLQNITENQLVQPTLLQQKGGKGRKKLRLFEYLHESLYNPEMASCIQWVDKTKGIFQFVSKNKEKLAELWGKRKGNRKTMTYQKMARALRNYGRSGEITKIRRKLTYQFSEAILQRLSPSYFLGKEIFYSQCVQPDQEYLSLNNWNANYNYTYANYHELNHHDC
# How it was run: as §1
# [14] = biological target: ELF4 (Homo sapiens, UniProt Q99607 1-663); conditions: protein: recombinant; tags: N-terminal GST; dsDNA, one strand shown
# How it was run: as §1
# [15] = biological target: T9, ELK4 (Homo sapiens, UniProt P28324-2 1-405); conditions: protein: recombinant; tags: N-terminal GST; dsDNA, one strand shown
# T9 sequence: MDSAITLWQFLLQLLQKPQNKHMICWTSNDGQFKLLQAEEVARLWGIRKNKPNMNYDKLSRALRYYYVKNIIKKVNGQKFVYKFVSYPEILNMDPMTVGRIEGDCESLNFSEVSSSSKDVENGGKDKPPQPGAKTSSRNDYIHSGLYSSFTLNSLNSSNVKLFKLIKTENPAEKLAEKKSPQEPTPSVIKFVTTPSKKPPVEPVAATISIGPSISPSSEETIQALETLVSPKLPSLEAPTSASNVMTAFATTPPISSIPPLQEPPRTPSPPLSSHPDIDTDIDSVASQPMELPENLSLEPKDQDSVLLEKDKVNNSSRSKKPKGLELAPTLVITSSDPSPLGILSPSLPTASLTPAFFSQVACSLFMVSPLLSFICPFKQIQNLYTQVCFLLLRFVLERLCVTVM
# How it was run: as §1
# [16] = biological target: T10, ETV2 (Homo sapiens, UniProt O00321 1-342); conditions: protein: recombinant; tags: N-terminal GST; dsDNA, one strand shown
# T10 sequence: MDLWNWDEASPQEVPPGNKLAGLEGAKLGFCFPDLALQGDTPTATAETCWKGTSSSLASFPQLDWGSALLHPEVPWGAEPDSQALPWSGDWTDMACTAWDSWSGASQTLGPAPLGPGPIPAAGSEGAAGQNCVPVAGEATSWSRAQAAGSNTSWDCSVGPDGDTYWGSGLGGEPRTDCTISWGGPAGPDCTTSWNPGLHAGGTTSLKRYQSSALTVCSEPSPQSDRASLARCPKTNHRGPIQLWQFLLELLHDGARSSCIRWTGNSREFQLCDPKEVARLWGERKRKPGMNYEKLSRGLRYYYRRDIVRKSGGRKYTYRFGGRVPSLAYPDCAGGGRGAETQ
# How it was run: as §1
# [17] = biological target: T11, ELF3 (Homo sapiens, UniProt P78545 1-371); conditions: protein: recombinant; tags: N-terminal GST; dsDNA, one strand shown
# T11 sequence: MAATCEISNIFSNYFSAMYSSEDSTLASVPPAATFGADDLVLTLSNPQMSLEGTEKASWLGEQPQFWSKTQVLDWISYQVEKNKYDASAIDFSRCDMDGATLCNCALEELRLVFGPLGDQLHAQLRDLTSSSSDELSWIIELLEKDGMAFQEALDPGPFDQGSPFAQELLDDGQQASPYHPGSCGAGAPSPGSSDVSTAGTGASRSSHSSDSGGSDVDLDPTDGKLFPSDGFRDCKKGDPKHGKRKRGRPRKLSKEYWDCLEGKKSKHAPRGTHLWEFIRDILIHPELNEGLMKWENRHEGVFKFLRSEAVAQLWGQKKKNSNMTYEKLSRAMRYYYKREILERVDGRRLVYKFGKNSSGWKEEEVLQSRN
# How it was run: as §1
# [18] = biological target: CRX (Homo sapiens, UniProt O43186 1-299); conditions: protein: recombinant; tags: N-terminal GST; dsDNA, one strand shown
# How it was run: as §1
# [19] = biological target: ETV1 (Homo sapiens, UniProt P50549 1-477); conditions: protein: recombinant; tags: N-terminal GST; dsDNA, one strand shown
# How it was run: as §1
# ELF1, sequence (P32519 whole entry): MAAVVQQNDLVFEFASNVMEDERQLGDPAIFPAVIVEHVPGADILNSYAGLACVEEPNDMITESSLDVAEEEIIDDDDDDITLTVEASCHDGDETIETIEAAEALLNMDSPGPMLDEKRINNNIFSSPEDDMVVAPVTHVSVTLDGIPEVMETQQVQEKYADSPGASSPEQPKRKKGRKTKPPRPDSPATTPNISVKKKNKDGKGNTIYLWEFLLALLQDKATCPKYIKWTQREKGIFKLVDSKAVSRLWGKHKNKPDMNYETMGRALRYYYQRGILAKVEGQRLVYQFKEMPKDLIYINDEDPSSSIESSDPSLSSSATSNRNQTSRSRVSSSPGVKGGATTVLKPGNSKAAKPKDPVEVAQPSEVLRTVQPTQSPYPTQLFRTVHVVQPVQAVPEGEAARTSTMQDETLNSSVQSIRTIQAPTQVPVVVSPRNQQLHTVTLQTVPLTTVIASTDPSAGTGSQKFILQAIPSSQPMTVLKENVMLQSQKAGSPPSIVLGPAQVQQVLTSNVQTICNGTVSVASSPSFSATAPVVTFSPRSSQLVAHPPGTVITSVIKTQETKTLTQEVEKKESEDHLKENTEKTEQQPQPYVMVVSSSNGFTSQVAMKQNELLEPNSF
# ELF4, sequence (Q99607 whole entry): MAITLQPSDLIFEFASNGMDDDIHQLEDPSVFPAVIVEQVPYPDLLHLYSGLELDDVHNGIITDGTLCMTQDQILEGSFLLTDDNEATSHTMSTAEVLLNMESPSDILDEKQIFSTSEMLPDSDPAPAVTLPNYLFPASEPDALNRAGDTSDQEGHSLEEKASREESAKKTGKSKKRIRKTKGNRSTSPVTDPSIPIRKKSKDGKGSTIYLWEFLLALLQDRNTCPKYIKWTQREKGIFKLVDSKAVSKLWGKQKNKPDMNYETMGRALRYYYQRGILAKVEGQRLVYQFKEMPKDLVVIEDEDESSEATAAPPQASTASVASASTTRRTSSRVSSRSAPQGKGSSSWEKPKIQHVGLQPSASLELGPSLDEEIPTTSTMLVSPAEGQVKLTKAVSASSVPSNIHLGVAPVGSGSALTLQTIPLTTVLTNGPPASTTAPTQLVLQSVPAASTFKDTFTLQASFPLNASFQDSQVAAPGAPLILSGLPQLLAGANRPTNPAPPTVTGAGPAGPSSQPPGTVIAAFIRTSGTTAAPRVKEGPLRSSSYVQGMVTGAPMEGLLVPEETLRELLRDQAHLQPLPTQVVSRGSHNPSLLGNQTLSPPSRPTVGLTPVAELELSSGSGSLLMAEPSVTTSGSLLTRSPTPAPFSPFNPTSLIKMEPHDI
# ETV1, sequence (P50549 whole entry): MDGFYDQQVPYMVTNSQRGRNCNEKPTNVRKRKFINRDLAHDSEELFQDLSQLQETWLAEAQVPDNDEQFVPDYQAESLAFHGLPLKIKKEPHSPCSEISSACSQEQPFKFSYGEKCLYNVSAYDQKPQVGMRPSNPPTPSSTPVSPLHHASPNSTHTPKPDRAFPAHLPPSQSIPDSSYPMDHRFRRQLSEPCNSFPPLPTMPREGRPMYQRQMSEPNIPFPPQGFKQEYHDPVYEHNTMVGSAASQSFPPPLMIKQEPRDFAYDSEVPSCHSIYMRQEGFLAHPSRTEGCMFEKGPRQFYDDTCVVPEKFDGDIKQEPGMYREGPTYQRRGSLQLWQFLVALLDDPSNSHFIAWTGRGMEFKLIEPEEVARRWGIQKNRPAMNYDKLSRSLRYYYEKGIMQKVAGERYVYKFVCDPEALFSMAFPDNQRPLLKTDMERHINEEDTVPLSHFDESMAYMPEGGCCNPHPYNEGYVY
# HSF1, sequence (Q00613 whole entry): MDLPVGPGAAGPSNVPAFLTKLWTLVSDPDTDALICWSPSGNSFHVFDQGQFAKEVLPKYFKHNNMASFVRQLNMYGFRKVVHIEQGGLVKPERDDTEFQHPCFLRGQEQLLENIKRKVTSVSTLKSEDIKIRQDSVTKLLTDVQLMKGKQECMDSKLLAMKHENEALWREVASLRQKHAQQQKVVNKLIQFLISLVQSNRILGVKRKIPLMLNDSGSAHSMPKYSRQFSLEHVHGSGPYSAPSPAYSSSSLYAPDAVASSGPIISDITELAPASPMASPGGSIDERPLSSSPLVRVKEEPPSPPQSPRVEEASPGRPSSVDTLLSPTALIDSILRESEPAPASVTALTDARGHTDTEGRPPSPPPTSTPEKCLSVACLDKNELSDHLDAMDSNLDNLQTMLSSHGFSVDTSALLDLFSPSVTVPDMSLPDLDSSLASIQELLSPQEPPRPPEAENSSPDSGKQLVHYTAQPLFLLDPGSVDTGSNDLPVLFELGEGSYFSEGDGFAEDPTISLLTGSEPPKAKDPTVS
# ETV5, sequence (P41161 whole entry): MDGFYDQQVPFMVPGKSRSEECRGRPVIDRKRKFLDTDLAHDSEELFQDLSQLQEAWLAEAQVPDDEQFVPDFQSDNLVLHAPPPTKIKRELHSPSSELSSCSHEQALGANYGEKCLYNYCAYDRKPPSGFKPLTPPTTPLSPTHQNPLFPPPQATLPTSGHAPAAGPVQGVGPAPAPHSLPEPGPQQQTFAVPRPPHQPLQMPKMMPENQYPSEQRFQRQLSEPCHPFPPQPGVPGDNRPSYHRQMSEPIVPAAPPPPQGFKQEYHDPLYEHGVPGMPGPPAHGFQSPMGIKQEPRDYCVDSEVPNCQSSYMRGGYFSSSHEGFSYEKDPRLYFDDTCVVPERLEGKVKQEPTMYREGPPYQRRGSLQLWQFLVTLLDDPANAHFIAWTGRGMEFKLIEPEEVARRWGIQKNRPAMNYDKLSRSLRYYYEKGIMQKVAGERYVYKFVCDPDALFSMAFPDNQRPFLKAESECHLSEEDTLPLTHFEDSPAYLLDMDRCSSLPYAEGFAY
# CRX, sequence (O43186 whole entry): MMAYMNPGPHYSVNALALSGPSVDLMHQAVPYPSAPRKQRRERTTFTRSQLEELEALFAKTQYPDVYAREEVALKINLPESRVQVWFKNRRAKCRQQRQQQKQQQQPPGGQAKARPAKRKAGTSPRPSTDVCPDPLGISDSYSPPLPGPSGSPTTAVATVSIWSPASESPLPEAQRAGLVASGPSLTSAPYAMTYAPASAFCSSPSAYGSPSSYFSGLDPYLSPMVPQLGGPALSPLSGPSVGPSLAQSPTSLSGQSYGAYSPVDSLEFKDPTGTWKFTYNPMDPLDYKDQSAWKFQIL
# SPIB, sequence (Q01892 whole entry): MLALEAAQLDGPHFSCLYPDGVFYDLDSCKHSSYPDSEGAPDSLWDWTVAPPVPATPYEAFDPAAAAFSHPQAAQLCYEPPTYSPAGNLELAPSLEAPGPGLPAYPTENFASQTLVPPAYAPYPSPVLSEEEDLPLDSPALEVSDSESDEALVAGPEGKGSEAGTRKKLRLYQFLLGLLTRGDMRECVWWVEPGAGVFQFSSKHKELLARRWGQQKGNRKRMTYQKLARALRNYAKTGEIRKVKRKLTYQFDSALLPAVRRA
sequence,measurement,setting,value
GGGCCT,binding signal,[1],"1.26 fold enrichment (6-mer frequency, TF over GST control)"
same,binding signal,[2],"1.29 fold enrichment (6-mer frequency, TF over GST control)"
same,binding signal,[3],"1.3 fold enrichment (6-mer frequency, TF over GST control)"
same,binding signal,[4],"1.16 fold enrichment (6-mer frequency, TF over GST control)"
same,binding signal,[5],"1.27 fold enrichment (6-mer frequency, TF over GST control)"
same,binding signal,[6],"1.27 fold enrichment (6-mer frequency, TF over GST control)"
same,binding signal,[7],"1.15 fold enrichment (6-mer frequency, TF over GST control)"
same,binding signal,[8],"1.23 fold enrichment (6-mer frequency, TF over GST control)"
same,binding signal,[9],"1.32 fold enrichment (6-mer frequency, TF over GST control)"
same,binding signal,[10],"1.11 fold enrichment (6-mer frequency, TF over GST control)"
same,binding signal,[11],"1.27 fold enrichment (6-mer frequency, TF over GST control)"
same,binding signal,[12],"1.1 fold enrichment (6-mer frequency, TF over GST control)"
same,binding signal,[13],"1.13 fold enrichment (6-mer frequency, TF over GST control)"
same,binding signal,[14],"1.24 fold enrichment (6-mer frequency, TF over GST control)"
same,binding signal,[15],"1.3 fold enrichment (6-mer frequency, TF over GST control)"
same,binding signal,[16],"1.05 fold enrichment (6-mer frequency, TF over GST control)"
same,binding signal,[17],"1.19 fold enrichment (6-mer frequency, TF over GST control)"
same,binding signal,[18],"1.07 fold enrichment (6-mer frequency, TF over GST control)"
same,binding signal,[19],"1.31 fold enrichment (6-mer frequency, TF over GST control)"
